RXFP1 agonist – agonists of human relaxin receptor RXFP1. HEK293T-RXFP1 cAMP TR-FRET, 30 min; response scale: percent of porcine relaxin response, buffer zero. Potency, µM (top dose mostly 57.5 µM), for inactives: at the highest dose activation, most hits filed as activators. 370,000 tested, 0.3% active. Q9HBX9; active means well fitted activation curve with a large enough effect; inconclusive means small, poorly fitted or top-dose-only effect; further: potency means the concentration at half of the fitted maximal effect; on the % scale 0 is the no-effect control and ±100 the full control effect; nearly all actives have a fitted effect of over 60% in size
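HEK293T cells stably expressing RXFP1 were pretreated with the PDE4 inhibitor Ro 20174, exposed to compounds for 30 min at 37C, lysed, and cAMP was read by TR-FRET. Data normalized to buffer (basal) and 29 nM porcine relaxin (100%).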
gsp antag – antagonists of gsp mutant (McCune-Albright syndrome) | gsp-mutant cells, cAMP HTRF, 30 min | AID 624288 | Potency, µM (highest dose often 76.9 µM), for the others: at the top dose activity change, negative = inhibition, hits mostly inhibitors | 340,000 tested, 0.4% active; calls by dose curve; cell line not stated here;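 further: intracellular cAMP measured with PDE inhibitor Ro 20-1724 present during compound exposure; potency means the concentration at half of the fitted maximal effect; on the % scale 0 is the no-effect control and ±100 the full control effect; nearly all actives have a fitted effect of over 65% in size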
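Cells, 2000/well, grown 16–24 h in DMEM 10% FBS with 0.5 mg/ml G418, then compounds plus […] (300 uM addition stock), 30 min at 37C. cAMP read by HTRF (cAMP-d2 and anti-cAMP antibody-K in lysis buffer) after 30 min RT.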
RXFP1 antagonist – RXFP1 (human) relaxin receptor antagonism; Q9HBX9; 350,000 tested, 0.59% active; HEK293-RXFP1, relaxin-stimulated cAMP HTRF, 30 min; active compounds read low; activity change, negative = inhibition, % at 57.5 µM;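 active means activity change of -60% or lower, but not beyond a set lower limit; inconclusive means change between -60% and -40%, or beyond the set limit; inactive means change above -40%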; further: on the % scale 0 is the no-effect control and ±100 the full control effect
TRPV1 PAM – enhances activation of the human vanilloid receptor TRPV1; Q8NER1; TRPV1-expressing cells, Fluo-8 calcium influx, capsaicin EC20 potentiation; potentiation, % at 8.33 µM; 320,000 tested, 0.02% active; in the data active means potentiation above about 80%; inconclusive means between about 30% and that limit; further: 0% is about no effect
Target sequence (Q8NER1 whole entry, looked up): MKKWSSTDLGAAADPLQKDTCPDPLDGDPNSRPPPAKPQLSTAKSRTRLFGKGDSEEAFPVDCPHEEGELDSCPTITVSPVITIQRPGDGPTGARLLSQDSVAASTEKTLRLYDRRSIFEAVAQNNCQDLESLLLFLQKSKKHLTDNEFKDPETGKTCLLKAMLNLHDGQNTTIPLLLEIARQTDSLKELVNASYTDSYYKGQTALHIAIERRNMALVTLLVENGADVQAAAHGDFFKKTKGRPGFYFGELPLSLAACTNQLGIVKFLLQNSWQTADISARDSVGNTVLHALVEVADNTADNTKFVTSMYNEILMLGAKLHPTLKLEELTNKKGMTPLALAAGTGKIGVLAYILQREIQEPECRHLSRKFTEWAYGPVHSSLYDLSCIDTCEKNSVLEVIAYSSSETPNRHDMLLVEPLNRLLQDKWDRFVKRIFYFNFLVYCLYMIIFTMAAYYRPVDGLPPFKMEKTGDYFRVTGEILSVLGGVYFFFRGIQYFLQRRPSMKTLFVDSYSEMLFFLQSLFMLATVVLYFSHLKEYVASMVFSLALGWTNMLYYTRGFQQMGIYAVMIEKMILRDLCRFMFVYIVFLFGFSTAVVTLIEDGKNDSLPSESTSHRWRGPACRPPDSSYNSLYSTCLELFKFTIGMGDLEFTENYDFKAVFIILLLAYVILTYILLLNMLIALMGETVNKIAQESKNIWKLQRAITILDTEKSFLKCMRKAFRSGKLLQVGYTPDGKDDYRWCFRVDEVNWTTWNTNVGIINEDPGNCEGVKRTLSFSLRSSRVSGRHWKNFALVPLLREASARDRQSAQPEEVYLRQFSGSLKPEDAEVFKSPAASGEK
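Fluo-8 calcium influx in TRPV1-expressing cells, kinetic read (ex 480/em 520 nm). Compound added and read 3 min for agonist activity, followed by capsaicin at EC20 final and 2 min further read for enhancement.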
TRPV1 ag – activates the human vanilloid receptor TRPV1; activation, % at 8.33 µM; 320,000 tested, 0.19% active; TRPV1-expressing cells, Fluo-8 calcium influx, agonist mode; AID 540275; in the data active means activation above about 80%; inconclusive means between about 30% and that limit; further: 0% is about no effect
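Fluo-8 calcium influx in TRPV1-expressing cells, kinetic read (ex 480/em 520 nm). Compound added and read 3 min for agonist activity, followed by capsaicin at EC20 final and 2 min further read for enhancement.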
gsp ag – activates gsp, the McCune-Albright syndrome mutation. gsp mutant cells, cAMP HTRF, 30 min. AID 624287. 340,000 tested, 0.13% active. Potency, µM (series often up to 76.9 µM), inactives show at the highest dose activation (cAMP increase), hits mostly activators; active means well fitted activation curve with a large enough effect; inconclusive means small, poorly fitted or top-dose-only effect, or another doubt; inactive means no such curve, though single readings can be large or run the other way; cell line not stated here;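 further: phosphodiesterase inhibitor Ro 20-1724 added with compounds to block cAMP breakdown; potency means the concentration at half of the fitted maximal effect; nearly all actives have a fitted effect of over 60% in size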
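Cells in DMEM/10% FBS with G418 were pretreated with compounds in DMSO plus […] (300 uM stock) for 30 min at 37C. cAMP was measured by HTRF (cAMP-d2 plus anti-cAMP antibody-K) after 30 min at room temperature.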
* = called active by the depositor; ? = inconclusive; . = no result given; ! = not active in a repeat; [ ] = dose if it differs, or a comment. Hits are enriched below; roughly 1.1% of the tested compounds scored in any of these assays.

SMILES	RXFP1 agonist	gsp antag	RXFP1 antagonist	TRPV1 PAM	TRPV1 ag	gsp ag
COc1cc(Br)cc(C2C3=C(CCCC3=O)N(c3ccc(F)cc3)C3=C2C(=O)CCC3)c1O	0.3%	31.6µM*	-5.6	-7.6	3.9	?
CNc1ccc(/C=C(\C#N)C(=O)Nc2ccccn2)cc1[N+](=O)[O-]	17.8µM*	6.2%	18.7	1.8	-2.2	56.1%[15.4 µM]
COc1ccccc1NC(=S)NC1CCCCCCCCCCC1	2.1%	-3.8%	3.9	-10.7	25.3	2.5%
Cn1c(CSc2ncccn2)nnc1SCC(=O)N1CCCC1	7.5%	11.9%	4.4	4.2	-2.4	28.3%
Cc1c(C(=O)/C=C/N(C)C)nnn1-c1ccc(F)c(Cl)c1	4.6%	-16.2%	-25.9	4.9	3.6	-39.1%
O=C(c1cc(S(=O)(=O)N2CCOCC2)c(Cl)cc1Cl)N1CCN(S(=O)(=O)c2cccc(F)c2)CC1	.	2.8%	-22.7	.	.	9.4%[15.4 µM]
CCN(CC)C1CCN(C(=O)CCn2nnnc2CN2CCOCC2)C1 (stereo not given)	1.2%	10.7%	-2.0	-9.5	0.2	0.8%
COc1ccccc1C1c2ccc3ccccc3c2Oc2ncn(CCCO)c(=N)c21 (stereo not given)	-1.6%	14.1%	-3.5	21.9	-3.4	9.0%
CCc1ccc(NC(=O)c2ccc(-n3cncn3)c([N+](=O)[O-])c2)cc1	1.6%	50.1µM*	-20.6	-13.9	1.0	8.9%
Cc1ccc(O)c(-c2n[nH]c3c2C(c2ccccc2F)N(Cc2ccco2)C3=O)c1 (stereo not given)	-2.4%	.	-68.8*	.	.	.
O=C1N/C(=N/NC(=O)c2cccc3ccccc23)S/C1=C\c1ccccc1OCc1ccccc1	3.3%	28.2µM*	?	2.0	0.9	?
CCOc1ccc(NC(=O)CN2CCCC2c2cccs2)cc1S(=O)(=O)N1CCCC1 (stereo not given)	0.3%	?	-6.4	2.1	4.2	?
COc1ccc(C(=O)NCC(C)(c2ccccc2)c2ccccc2)cc1S(=O)(=O)N1CCOCC1	.	35.5µM*	-7.8	.	.	31.6%
COc1cc(C(=O)NCC(=O)N2CCN(S(=O)(=O)c3ccccc3)CC2)cc(OC)c1OC	0.1%	-8.9%	-63.9*	5.0	-1.6	-6.0%[15.4 µM]
CCOc1cccc(C2c3c(-c4cc(C)ccc4O)n[nH]c3C(=O)N2Cc2ccco2)c1 (stereo not given)	2.5%	.	-75.9*	.	.	.
CCCC(=O)O[C@]1(C(=O)CC)CC[C@H]2[C@@H]3CCC4=CC(=O)CC[C@]4(C)[C@H]3[C@@H](O)C[C@@]21C	.	.	3.4	.	.	.
CCn1nc(NC(=O)c2ccccn2)c2cc3cc(C)ccc3nc21	-0.3%	35.5µM*	-10.8	-4.4	?	?
COc1ccc(NC(=O)c2ccc(Br)c(S(=O)(=O)N3CCOCC3)c2)cc1	3.1%	?	-8.5	-26.6	98.3*	-9.3%[15.4 µM]
O=C(Nc1ccc2c(c1)CCC2)c1cccc(F)c1	-0.2%	0.0%	-6.3	-17.0	97.4*	-25.9%
Cc1cc(=O)n2nc(N3CCCC(C(=O)NCc4ccc(F)cc4)C3)sc2n1 (stereo not given)	12.1%	10.2%	-17.2	-10.3	0.1	?
CN(C)CCCN(C(=O)c1ccc2c(c1)CCCC2)c1nc2ccc(Cl)cc2s1	0.8%	14.2%	-77.4*	-8.3	3.6	24.0%
O=C(Cc1cccc2ccccc12)NC(NC(=S)Nc1ccccc1Cl)C(Cl)(Cl)Cl (stereo not given)	4.6%	-15.5%	-62.8*	-0.3	5.4	-28.8%
CC1(C)Cc2c(sc3ncnc(NN)c23)CO1	12.6µM*	5.1%	8.6	-3.2	-2.9	?
CCOC(=O)c1sc(-c2ccccc2)cc1NC(=O)Nc1ccccc1	2.3%	-23.0%	-8.5	0.2	87.8*	21.4%
N#Cc1ccsc1NC(=O)C1CCN(S(=O)(=O)c2cccs2)CC1	0.0%	-7.6%	-69.7*	-8.8	-0.8	10.7%[15.4 µM]
SMILES	RXFP1 agonist	gsp antag	RXFP1 antagonist	TRPV1 PAM	TRPV1 ag	gsp ag
COc1cccc2sc(N(CCN(C)C)C(=O)c3ccc4c(c3)CCCC4)nc12	1.2%	-4.7%	-69.1*	-5.5	13.0	12.2%[15.4 µM]
Cc1ccc2c(c1)nnn2C1CCN(S(=O)(=O)c2cccc(S(=O)(=O)N(C)C)c2)CC1	-0.3%	25.1µM*	0.8	?	1.3	18.3%
Cc1ccc(C2=NS(=O)(=O)N(C)C(C(=O)NCc3ccccn3)=C2)cc1	-0.8%	4.5%	-2.6	-10.5	15.3	-77.9%
CC(=O)c1ccc2c(c1)N(C)c1ccccc1S2	0.3%	4.8%	-5.4	-11.9	27.6	24.7%
CCOc1c(N2CCOCC2)cnn(C)c1=O	.	.	-12.4	.	.	.
Cc1[nH]c2ccccc2c1C(=O)COC(=O)c1ccccc1O	.	?	-19.8	.	.	-3.9%[15.4 µM]
CCOC(=O)c1cnc2ccccc2c1Nc1ccc(C(=O)O)cc1	7.3%	-28.1%	6.5	5.5	-0.8	?
O=C(Cn1nc(-c2ccccc2)ccc1=O)Nc1ccc(-n2cnnn2)cc1	-4.2%	44.7µM*	?	-2.7	4.5	2.6%[15.4 µM]
COc1ccc(NC(=O)CN(C)C(=O)CC2CCCC2)cc1	-1.0%	12.0%	-74.4*	7.5	-2.1	-11.7%[15.4 µM]
CCOC(=O)N1CCN(c2c(F)cc3[nH]c(=S)[nH]c3c2Br)CC1	5.1%	23.1%	-64.6*	-2.7	3.8	-25.0%
O=C(/C=C\c1cn(-c2ccccc2)nc1-c1ccc2c(c1)OCCO2)N1CCOCC1	-0.1%	?	2.4	-13.8	115.0*	-11.8%
CCOC(=O)CC(=O)CSc1ncnc2c1oc1ccccc12	0.794µM*	?	25.2	9.1	-0.9	?
COc1cccc(CN(C)C(=O)c2cc(COc3c(F)cccc3F)on2)c1	-0.3%	4.8%	11.2	-9.9	25.6	19.4%
CCn1c2ccccc2nc2cc3c(cc21)c(Cl)c(=O)c1ccccc13	.	.	3.6	.	.	-22.8%
Cc1ccc2nc(NC(=O)CS(=O)(=O)Cc3ccccc3)sc2c1	-1.3%	15.4%	-15.5	-0.1	84.6*	-2.4%[15.4 µM]
Cc1cc(C)nc(/N=C(\N)N(Cc2ccccc2)Cc2ccccc2)n1	2.3%	-11.2%	-3.8	10.3	1.2	18.7%[15.4 µM]
COc1cccc(NC(=O)CSc2nc3c(sc4ccccc43)c(=O)n2CCN(C)C)c1	3.9%	3.9%	-64.5*	10.8	-6.4	-1.5%[15.4 µM]
CCOC(=O)c1nn(C)c2[nH]c(=O)n(C)c(=O)c12	.	18.1%	-4.4	.	.	?
CC(C)C(=O)N(c1ccc2oc(=O)sc2c1)S(=O)(=O)c1cccs1	0.0%	-16.8%	-25.8	4.3	2.4	15.9%

Screens (PubChem BioAssay)
